In PubChem BioAssay AID624330 (Southern Research Specialized Biocontainment Screening …, 2012):
In all, about 340,000 compounds went through this assay and about 2,100 (0.62%) were called active.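 The calls were made as follows: active = first-screen hits whose inhibition reached a set limit at any dose in the follow-up dose series; inconclusive = inhibition above the set first-screen limit but never retested; inactive = the rest.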 Not all results are given here. Potency and affinity values are given separately.

These compounds were tested against Rac GTPase-activating protein 1 (Homo sapiens) (UniProt Q9H0H5) (assay: MgcRacGAP GTPase-activating activity inhibitors, confirmation, biochemical, ADP Hunter fluorescence, primary and confirmatory (AID 624330;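 also: fluorescence reports GDP produced by GAP-driven GTP hydrolysis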)). Settings: MgcRacGAP-stimulated Rac1 GTP hydrolysis, at 30 µM, stronger effect = higher value, GST-tagged Rac1 F28L mutant substrate.
Sequence of Rac GTPase-activating protein 1 (Homo sapiens) (Q9H0H5 whole entry, looked up): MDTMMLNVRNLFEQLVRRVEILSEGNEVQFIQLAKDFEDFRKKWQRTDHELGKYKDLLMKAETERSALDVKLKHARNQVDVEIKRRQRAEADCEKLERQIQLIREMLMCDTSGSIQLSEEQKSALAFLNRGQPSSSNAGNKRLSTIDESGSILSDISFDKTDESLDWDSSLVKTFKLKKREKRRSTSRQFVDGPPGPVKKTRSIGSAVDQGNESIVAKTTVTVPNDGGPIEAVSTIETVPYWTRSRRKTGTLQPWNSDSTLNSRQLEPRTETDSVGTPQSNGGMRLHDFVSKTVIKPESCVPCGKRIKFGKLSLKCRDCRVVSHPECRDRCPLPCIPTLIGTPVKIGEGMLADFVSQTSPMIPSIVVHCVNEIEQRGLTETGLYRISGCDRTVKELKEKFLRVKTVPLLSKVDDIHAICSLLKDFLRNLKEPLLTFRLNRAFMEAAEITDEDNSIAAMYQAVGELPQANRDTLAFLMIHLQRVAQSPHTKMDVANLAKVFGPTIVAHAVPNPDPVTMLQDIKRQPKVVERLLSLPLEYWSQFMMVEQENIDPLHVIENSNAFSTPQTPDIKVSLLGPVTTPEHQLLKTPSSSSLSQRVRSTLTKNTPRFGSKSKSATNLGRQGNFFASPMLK

inhibition, inactive:
Cn1c(=O)c2[nH]c(Cc3cccc(O)c3)nc2n(C)c1=O -6.27%
O=C(Nc1ccc2c(c1)OCO2)O[C@@H]1C[C@H]2CCC(=O)N3CC[C@@H](C1)[C@@H]23 5.22%
COc1ccc(CN2CCNC(=O)C2CC(=O)NCCc2nc(C)c3c(n2)CCC3)cc1C (centres undefined) 3.36%
Cc1ccc(N)cc1NC(=O)CN1CCOCC1 9.26%
Cc1ccc(NC(=O)CCN2CCN(CCO)CC2)cc1Br 7.64%
COc1ccc(N)cc1NC(=O)CN1CCCC1 30%
CCCCOc1ccc(NC(=O)CN2CCN(C(=O)OCC)CC2)cc1 23.5%
CCCCOc1ccc(NC(=O)CN2CCN(Cc3ccccc3)CC2)cc1 2.92%
CCOC(=O)N1CCN(CC(=O)Nc2ccc(C)c(Br)c2)CC1 19.6%
CCOc1ccccc1NC(=O)CSC1=NN2CCCC(=O)N=C2S1 4.37%
O=C(Cc1nnc(NC(=O)Nc2ccccc2)s1)NCc1ccccc1 11.4%
O=C(Cc1ccccc1)NCCSCc1ccccc1 10.9%
CC(=O)NS(=O)(=O)c1ccc(NC(=O)c2cccc3ccccc23)cc1 5.73%
COC(=O)c1ccccc1NC(=O)c1cc(-c2ccc(C)cc2)on1 -6.22%
N#CCCN1CCN(C(=S)c2ccc(-c3cccc(Cl)c3)o2)CC1 6.88%
Clc1nssc1=Nc1nncs1 20.4%
Cc1ccc(N=c2ssnc2Cl)cc1 9.47%
CCCCCCCNC(=O)C1(CC2CC(c3ccccc3)=NO2)CCN(C(=O)c2ccccc2)CC1 (centres undefined) 7.41%
O=C(Cc1cccc(C(F)(F)F)c1)N1CCCC1 1.4%
COc1ccc(Br)cc1/C=N/NC(=O)CN1CCN(Cc2ccccc2)CC1 2.09%
COc1ccc(C(=O)N/C(=C\c2cn(S(=O)(=O)N(C)C)c3ccccc23)C(=O)N2CCCC2)cc1 12%
CCOc1cc(/C=N/n2nnnc2N)ccc1OCc1c(C)no[n+]1[O-] 7.97%
O=C(/C=C/c1ccccc1)NC(=O)c1ccccc1O 11.1%
O=C(/C=C/c1ccc(Br)cc1)NC(=O)c1ccccc1O 0.42%
CCN(CC)C(=O)c1[nH]cnc1C(=O)N[C@@H](CC(C)C)C(=O)OC(C)(C)C 8.38%
COc1ccc2c(c1OC)C(=O)OC2CC(=O)c1ccc(O)cc1 (centres undefined) 12.6%
COc1ccc(C(=O)CC2OC(=O)c3c2ccc(OC)c3OC)cc1 (centres undefined) -2.86%
COc1cc(S(=O)(=O)N2CCCCC2)ccc1NC(=O)c1ccncc1 4.39%
O=C(NCc1ccccc1)c1n[nH]nc1-c1ccccc1O -8.5%
Nc1nc(N)c(N=Nc2ccccc2)c(=O)[nH]1 2.34%
Nc1nc(N)c(N=Nc2ccc(C(=O)O)cc2)c(N)n1 -11.2%
C[C@H](CO)N1C[C@H](C)[C@@H](CN(C)S(C)(=O)=O)Oc2ccc(NC(=O)CCN3CCOCC3)cc2C1=O 3.2%
C(=N\Nc1nc(N2CCCC2)nc(N2CCCC2)n1)/c1ccncc1 -2.52%
O=[N+]([O-])c1cc(/C=N/Nc2nc(N3CCCCC3)nc(N3CCCCC3)n2)ccc1O 9.9%
COc1ccc(/C=N/Nc2nc(N3CCCCC3)nc(N3CCCCC3)n2)cc1[N+](=O)[O-] -0.88%
COc1ccc(/C=N/Nc2nc(N3CCCC3)nc(N3CCCC3)n2)cc1 3.1%
CCOc1ccc(/C=N/Nc2nc(N3CCCC3)nc(N3CCCC3)n2)cc1OC 3.96%
CCOc1cc(/C=N/Nc2nc(N3CCCC3)nc(N3CCCC3)n2)ccc1O 26.7%
Cn1c(=O)c2ncn(CC(=O)NCCOCc3ccccc3Cl)c2n(C)c1=O 0.57%
O=C(CS(=O)CC(=O)Nc1cccnc1)Nc1ccc(F)cc1 (centres undefined) 5.58%
CCOc1ccccc1/C=C(\C#N)C(=O)Nc1cccc(C(=O)O)c1 -4.51%
CCCCN(C(=O)C1CCN(C(=O)c2ccccc2C)CC1)c1c(N)n(CCCC)c(=O)[nH]c1=O 4%
O=C(O)COCC(=O)Nc1ccc2c(c1)ncn2CCc1ccccc1 2.87%
NC(=O)c1ccc(NC(=O)c2cncn2-c2ccccc2)cc1 1.08%
CC(C)(C)C1CCC(=O)N(CCOc2ccccc2)CC1 (centres undefined) 5.11%
CCN(c1ccccc1)S(=O)(=O)c1ccc(N2CCN(c3ccccc3O)CC2)nc1 5.54%
CCN(c1ccccc1)S(=O)(=O)c1ccc(N2CCN(c3ccc(OC)cc3)CC2)nc1 4.13%
CN1/C(=C\C(=O)c2cccc([N+](=O)[O-])c2)Sc2ccccc21 10.8%
CSCCC(NC(=O)c1ccc([N+](=O)[O-])cc1Cl)C(=O)OCC(=O)NC(=O)CN1CCCC1=O (centres undefined) -5.24%
CCOc1ccc(S(=O)(=O)N2CCN(Cc3ccccc3)CC2)cc1 -12%
CCOc1ccc(CN2CCN(S(=O)(=O)c3ccc(NC(C)=O)cc3)CC2)cc1OC 10.5%
Cc1ccc(S(=O)(=O)NCCC(=O)N2CCN(c3ccccc3)CC2)cc1C -2.5%
O=C(COC(=O)Cn1cnc2ccccc21)NCCCc1ccccc1 0.48%
O=C(CNCc1cccc(Cl)c1)N1CCc2ccccc2C1 30.6%
O=C(CNCc1ccc(Cl)cc1)N1CCc2ccccc2C1 25.8%
CN(Cc1ccc(N(C)C)cc1)C(=O)c1cc2ccccc2o1 2.93%
C#CCOCCOCCOCCNc1nc(N2CCN(C(=O)Cn3cc(CCO)nn3)CC2)nc(N2CCN(C(=O)[C@H]([C@@H](C)CC)n3cc(CCCN=C(N)N)nn3)CC2)n1 -0.25%
O=C(Cc1ccc([N+](=O)[O-])cc1)Nc1cccc(C(=O)N2CCCCC2)c1 6.71%
N/C(COc1ccc(Cl)cc1Cl)=N\O 7.42%
C[C@@H](NC(=O)C[C@@H]1C[C@@H]2c3cc(NS(=O)(=O)c4ccc(F)cc4)ccc3O[C@@H]2[C@@H](CO)O1)c1ccccc1 14.8%
CCN1/C(=C2/SC(=S)N(C)C2=O)C=Cc2cc(C)ccc21 1.56%
CCN1/C(=C2\C(=O)N(C)C(=S)N2C)C=Cc2cc(C)ccc21 30.1%
CC(C)CNC(=S)NC1CC2CCCC(C1)N2Cc1cccs1 (centres undefined) -4.03%
CCOC(=O)Nc1cc(NC(=O)OCC)c(C)nc1C 9.52%
CCc1nc(Nc2ccc(F)cc2)c2oc3ccccc3c2n1 10.5%
c1ccc2c(c1)oc1c(Nc3ccc(CN4CCOCC4)cc3)ncnc12 14.1%
CC(=O)c1ccc(Nc2ncnc3c2oc2ccccc23)cc1 5.82%
Cc1ccc(Nc2ncnc3c2oc2ccccc23)cc1 11.9%
CCc1nc(Nc2ccccc2)c2oc3ccccc3c2n1 7.79%
c1ccc(Nc2ncnc3c2oc2ccccc23)cc1 13%
CCc1nc(SCC(=O)N2CCN(c3ccccc3)CC2)c2oc3ccccc3c2n1 18.4%
CCc1nc(Nc2ccncc2)c2oc3ccccc3c2n1 9.44%
COc1ccc(NC(=O)Nc2nnc(CC(=O)NCc3ccccc3)s2)cc1 -13.3%
COc1cc(C(=O)N2CCN(c3ccc([N+](=O)[O-])cc3)CC2)ccc1OCc1c(C)noc1C 12.9%
COc1cc(NC(=O)Cn2cnc(S(=O)(=O)N3CCCCC3)c2)cc(OC)c1OC 1.97%
O=C(NCc1ccccc1)c1cc(=O)c2ccccc2o1 3.22%
CSC[C@H]1CN(Cc2ccccc2)C(=O)[C@@H]1CC(=O)Nc1ccc(Br)cc1 11%
COCCCn1c(SCC(=O)NC(C)(C)C)nnc1-c1cccs1 9.91%
O=C(N/N=C/c1ccc(C(F)(F)F)cc1)c1ccncc1 5.6%
Cc1ccc(Nc2ncnc3ccccc23)cc1 12.6%
Fc1ccc(Nc2ncnc3ccccc23)cc1 9.64%
COc1ccc(-c2nsc(SCC(=O)NCC3CCCO3)n2)cc1 (centres undefined) 5.33%
O=C1C2C3C=CC(CC3)C2C(=O)N1c1ccc([N+](=O)[O-])cc1 (centres undefined) 12.6%
COc1ccnc(NCc2cccc(C(F)(F)F)c2)c1C#N -0.963%
COc1cccc(Cn2nc(C(=O)O)c3ccccc3c2=O)c1 0.46%
CCn1c2ccccc2c2cc(NC(=O)c3ccc([N+](=O)[O-])cc3)ccc21 8.32%
Cn1ccc(=O)c2cc([N+](=O)[O-])ccc21 9.86%
Cc1csc(SCC(=O)NC2CCC(C)CC2)n1 (centres undefined) -6.91%
O=C(c1ccco1)N1CCN=C1SCc1cccnc1 4.28%
CC(Oc1ccc(Cl)cc1Cl)C(=O)Nc1cccc(O)c1 (centres undefined) 9.91%
CC(=O)Nc1ccc(NC(=O)C(C)Oc2ccc(Cl)cc2Cl)cc1 (centres undefined) 1.91%
CCN(CC)c1ccc(NC(=O)c2ccc3c(c2)OCO3)c(C)c1 24.3%
O=C(O)[C@H]1CCCC[C@H]1C(=O)Nc1ccc(S(=O)(=O)N2CCOCC2)cc1 4.65%
CCC(=O)Nc1ccc(NC(=O)c2ccc3c(c2)OCO3)cc1 11.5%
NC(=O)c1ccc(NC(=O)COC(=O)c2ccc3c(c2)OCO3)cc1 2.24%
O=C(Nc1ccc(S(=O)(=O)N2CCOCC2)cc1)c1ccc(S(=O)(=O)N2CCOCC2)cc1 0.49%
O=C(COC(=O)c1ccc2c(c1)OCO2)Nc1ccccc1 4.56%
CC(=O)Nc1ccc(C(=O)Nc2ccc(S(=O)(=O)N3CCOCC3)cc2)cc1 -2.26%
O=C(O)C1CCCCC1C(=O)Nc1ccc(S(=O)(=O)N2CCCC2)cc1 (centres undefined) 6.7%
